The values below come from PubChem BioAssay (NCATS).

Each structure is given as a SMILES string. Where “and” joins values, the source holds several entries; their conditions need not be identical. Equal entries are not always repeated. Results filed as inconclusive are left out. Values without a mark were called inactive. Calls of active or inactive are those of the source. Calls follow the shape of the dose curve; as a rule, active = well fitted inhibition curve with a large enough effect; inconclusive = small, poorly fitted or top-dose-only effect; inactive = flat fitted curve, though single readings scatter.

For experiment [1], the system named is CRL-7250. Nature of the experiment: Cytotoxic Profiling of Annotated Libraries Using Quantitative High-Throughput Screening (AID 1296008). The conditions noted are these: Five cell lines viability, CellTiter-Glo ATP luminescence, 48-72 h; max response: stronger effect = lower value. An outline of the steps: (§1)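 Cytotoxicity was measured as CellTiter-Glo ATP luminescence, read after 10 min at room temperature. Compound treatment of the cells lasted 48 or 72 hr at 37 degrees Celsius in a qHTS format.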

In experiment [2] the test system is HEK293. Described as above. The settings on record: Five cell lines viability, CellTiter-Glo ATP luminescence, 48-72 h; max response: stronger effect = lower value. In short, it runs like this:
as §1

Experiment [3] concerns HaCat. Described as above. The conditions noted are these: Five cell lines viability, CellTiter-Glo ATP luminescence, 48-72 h; max response: stronger effect = lower value. An outline of the steps:
as §1
Background: In ATP-based viability assays light output follows the ATP content of the culture.

For experiment [4], the system named is KB-3-1. Described as above. The conditions noted are these: Five cell lines viability, CellTiter-Glo ATP luminescence, 48-72 h; max response: stronger effect = lower value. In short, it runs like this: as §1
In experiment [5] the test system is NIH3T3. Described as above. The conditions noted are these: Five cell lines viability, CellTiter-Glo ATP luminescence, 48-72 h; max response: stronger effect = lower value. An outline of the steps:
as §1

For experiment [6], the system named is UISO. Nature of the experiment: qHTS assay to identify novel small-molecules to repurpose for Merkel cell carcinoma treatment (AID 1296009). The settings on record: MCC and control cell lines, CellTiter-Glo viability, 72 h; series mostly up to 46 µM. An outline of the steps: (§2)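 72 hr, 37 degree celsius; NPC 8-pt / MIPE 11-pt dose response; compound pinned in DMSO; CellTiter-Glo, 10 min RT, luminescence; normalized to no-cell and DMSO controls.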

In experiment [7] the test system is HACAT. The description is as above. The conditions noted are these: MCC and control cell lines, CellTiter-Glo viability, 72 h; series mostly up to 44.8 µM. An outline of the steps: as §2
For experiment [8], the system named is MCC-13. The description is as above. The settings on record: MCC and control cell lines, CellTiter-Glo viability, 72 h; series mostly up to 46 µM. In short, it runs like this:
as §2

For experiment [9], the system named is MCC-26. Described as above. The conditions noted are these: MCC and control cell lines, CellTiter-Glo viability, 72 h; series mostly up to 46 µM. In short, it runs like this: as §2
Experiment [10] deals with MKL-2. Described as above. The settings on record: MCC and control cell lines, CellTiter-Glo viability, 72 h; series mostly up to 46 µM. In short, it runs like this:
as §2

Experiment [11] deals with MKL-1. The description is as above. The conditions noted are these: MCC and control cell lines, CellTiter-Glo viability, 72 h; series mostly up to 46 µM. An outline of the steps: as §2
% is scaled to controls: 0 for no effect and ±100 for the full control effect; potency is read from the fitted curve at half-maximal effect.
Also: nearly all actives have a fitted effect of over 60% in size.

As for `CC(C)(C)c1cnc(CSc2cnc(NC(=O)C3CCNCC3)s2)o1`, the Potency in experiment [1] is 132 nM (active); in experiment [2] it was 0.418 µM (active); in [3], 1.32 µM (active); in [4], 332 nM (active); in [5], 3.32 µM (active); in experiment [6], 0.743 µM (active).

For `COc1cccc(-c2ccc(NC(=O)C3=C(C(=O)O)CCC3)c(F)c2)c1`, the max response in experiment [1] is -3.86% and -6.53%; in experiment [4] it was -19.3%. The Potency in experiment [2] is 7.43 µM (active) and 6.51 µM (active). In addition, the call in experiment [3] was inactive. Further, the Potency entry in [7], in experiment [8] and in experiment [9] was “inactive” each time.

Take `CN1CC[C@@H](c2c(O)cc(O)c3c(=O)cc(-c4ccccc4Cl)oc23)[C@@H](O)C1`: the Potency in [1] was 166 nM (active); in experiment [2], 0.148 µM (active); in experiment [3], 0.372 µM (active); in experiment [4], 235 nM (active); in experiment [5], 0.526 µM (active); in experiment [8], 0.59 µM (active). For the same molecule, the Potency in experiment [6] was 0.264 µM (active).

`Cc1cc(N2CCOCC2)cc2[nH]c(-c3c(NC[C@@H](O)c4cccc(Cl)c4)cc[nH]c3=O)nc12`: the Potency in experiment [1] was 11800 nM (active); in [2], 2.96 µM (active) and 7.31 µM (active); in [3], 4.18 µM (active) and 5.8 µM (active); in experiment [4], 14800 nM (active); in experiment [5], 7.43 µM (active) and 13 µM (active); in [6], 1.32 µM (active). In [10], the Potency result was “inactive”.

Consider `O=C(c1ccc(Nc2nccc(-c3cc4ccccc4s3)n2)cc1)N1CCC(N2CCCC2)CC1`, for which the Potency in experiment [1] is 14800 nM (active); in [2], 5.26 µM (active); in [3] it was 23.5 µM (active); in [4], 9350 nM (active); in experiment [5] it was 26.4 µM (active) and 23.1 µM (active); in experiment [6] it was 18.7 µM (active).

With `CC(C)(C)OC(=O)Nc1ccc(-c2cc(C(=O)NCCCCCCC(=O)NO)no2)cc1`, the Potency is 16600 nM (active) in experiment [1]; 7.43 µM (active) in experiment [2]; 20.9 µM (active) in experiment [3]; 8330 nM (active) in experiment [4]; 14.8 µM (active) in [5]; 11.8 µM (active) in experiment [8]. Also, the Potency is 18.7 µM (active) in experiment [9], 2.96 µM (active) in experiment [10] and 10.5 µM (active) in [6].

As to `CC(C)c1nn(-c2c(Cl)cccc2Cl)c2nc(Cc3ccc(OCCO)cc3)[nH]c(=O)c12`, the Potency in experiment [1] is 29.1 nM (active); in experiment [2] it was 59 nM (active) and 36.6 nM (active); in experiment [3] it was 118 nM (active) and 231 nM (active); in [4], 58 nM (active); in experiment [5], 93.5 nM (active) and 130 nM (active); in experiment [8] it was 0.105 µM (active). For the same molecule, the Potency was 0.132 µM (active) in [11], 0.105 µM (active) in experiment [10] and 0.105 µM (active) in experiment [6].

`CCOC(=O)C1=C(C)NC2=C(C(=O)CC(C)(C)C2)C1c1ccc(-c2ccccc2)cc1` (stereo not given): the Potency is 26.4 µM (active) and 10.3 µM (active) in experiment [1]; 16.6 µM (active) and 2.91 µM (active) in [2]; 7.31 µM (active) in experiment [3]; 20.9 µM (active) and 5.8 µM (active) in experiment [5]; 2.35 µM (active) in experiment [10]. Moreover, in [4], the molecule was classed as inactive. The Potency result in experiment [8], in experiment [9] and in [6] was “inactive” throughout.

As for `COc1ccc(F)c(F)c1C(=O)c1cnc(NC2CCN(S(C)(=O)=O)CC2)nc1N`, the Potency was 2.35 µM (active) and 3.66 µM (active) in [1]; 1.05 µM (active) in [2]; 10.5 µM (active) and 5.17 µM (active) in experiment [3]; 3.32 µM (active) and 4.11 µM (active) in experiment [4]; 2.09 µM (active) and 3.26 µM (active) in experiment [5]; 11.8 µM (active) in experiment [10]. The Potency in experiment [6] is 2.96 µM (active).

As for `O=C(O)Cn1nnc(-c2cc(N3CCC(Oc4cc(F)ccc4Br)CC3)no2)n1`, the max response in experiment [1] is 1.84% and -2.26%. Further, the Potency in experiment [2] was 1.18 µM (active) and 1.3 µM (active); in experiment [4], 3.72 µM (active) and 2.31 µM (active). For the same molecule, the molecule was classed as inactive in experiment [3]. The Potency result in experiment [7], in experiment [8], in experiment [9], in experiment [11], in [10] and in experiment [6] was “inactive” in each case.

Take `C[C@@H]1CN(CC(=O)Nc2ccc3c(c2)Cc2cccc(-c4cc(=O)cc(N5CCOCC5)o4)c2S3)C[C@H](C)O1`: the values for the max response in experiment [1] and in experiment [4] were -2.3% and -19.5%, respectively. Besides, the Potency in experiment [2] is 18.7 µM (active). Besides, the molecule was classed as inactive in experiment [3]. Further, the Potency entry in experiment [7], in experiment [8], in experiment [9] and in experiment [11] was “inactive” each time.
